Here are results for 16 molecules from PubChem BioAssay (Tox21).

Each structure is given as a SMILES string. Results filed as inconclusive are left out. Activity calls are given as the source filed them. Unless noted, calls follow the shape of the dose curve; as a rule, active = well fitted curve in the direction sought with a large enough effect in the repeat runs; inconclusive = weak or mixed curves; inactive = no such curve, though single readings can be large; an effect the other way counts as inactive or inconclusive.

Test [1] in a line: qHTS assay to identify small molecule agonists of the vitamin D receptor (VDR) signaling pathway - cell viability counter screen (AID 743224). Also: nearly all actives have a fitted effect of over 50% in size. Also: potency is read from the fitted curve at half-maximal effect. In short, it runs like this: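 Counter screen for cytotoxicity: VDR-bla cells at 2,000 cells/well, 16 h compound exposure, then CellTiter-Glo luminescence after the beta-lactamase measurement.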
The nature of test [2]: qHTS assay to identify small molecule antagonists of the vitamin D receptor (VDR) signaling pathway - cell viability counter screen (AID 743225). Also: nearly all actives have a fitted effect of over 50% in size. Also: potency is read from the fitted curve at half-maximal effect. In a few lines: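 Cytotoxicity toward the VDR-bla HEK 293T line was scored by ATP-based CellTiter-Glo luminescence, read in the wells already used for the beta-lactamase readout after 16 h compound treatment under 3 nM 1-alpha,25-dihydroxyvitamin D3 stimulation.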

Test [3] in a line: qHTS assay to identify small molecule agonists of the NFkB signaling pathway - cell viability counter screen (AID 1159515; calls by dose curve; also: nearly all actives have a fitted effect of over 55% in size; also: potency is read from the fitted curve at half-maximal effect). In short, it runs like this: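 Counter screen run alongside the NFkB-bla agonist assay: ME-180 reporter cells exposed to compounds for 5 hr, then lysed with CellTiter-Glo in the same wells. Luminescence, read after 30 min, reflects viable cells.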
A short description of test [4]: qHTS assay to identify small molecule agonists of the endoplasmic reticulum stress response signaling pathway - cell viability counter screen (AID 1159517; calls by dose curve; also: nearly all actives have a fitted effect of over 50% in size; also: potency is read from the fitted curve at half-maximal effect). In short, it runs like this: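 ESRE-bla HeLa cells (1,500/well) were plated overnight at 37 C and exposed to compounds for 5 hr. After the 2 hr beta-lactamase substrate read, CellTiter-Glo went into the same wells, and luminescence was read after 30 min at room temperature.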
In general terms: Quantitative high-throughput screening tests each substance at several concentrations.

Test [5] can be described thus: qHTS assay to identify small molecule antagonists of the retinoid-related orphan receptor gamma (ROR-gamma) signaling pathway - cell viability counter screen (AID 1159520). Also: nearly all actives have a fitted effect of over 50% in size. Also: potency is read from the fitted curve at half-maximal effect. In short, it runs like this: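 Cytotoxicity was read from cellular ATP (CellTiter-Glo luminescence) after 16 hr at 37 C with 1 uM doxycycline induction. The inducer was added 2 hr after compound transfer to Tet-on ROR gamma CHO cells.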

Test [6] concerns the target Nuclear receptor ROR-gamma (Homo sapiens) (UniProt P51449). The experiment in a line: qHTS assay to identify small molecule antagonists of the retinoid-related orphan receptor gamma (ROR-gamma) signaling pathway (AID 1159521; also: nearly all actives have a fitted effect of over 50% in size; also: potency is read from the fitted curve at half-maximal effect). In short, it runs like this:
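Readout: ONE-Glo luciferase luminescence, 30 min at room temperature. System: Tet-on RORγ CHO, RORE-LUC. Sequence: compound 2 h, doxycycline 1 uM final, 16 h at 37 C.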

A short description of test [7]: qHTS assay to identify small molecule agonists of the AP-1 signaling pathway - cell viability counter screen (AID 1159525; calls by dose curve; also: nearly all actives have a fitted effect of over 55% in size; also: potency is read from the fitted curve at half-maximal effect). In a few lines:
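Intracellular ATP by Cell Titer Glo luminescence (30 min, RT) in the same ME-180 AP-1-bla wells after the 5 h compound exposure at 37 °C. Normalised to tetra n-octyl ammonium bromide and DMSO controls.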

In test [8] the target is Retinoic acid receptor RXR-alpha (Homo sapiens) (UniProt P19793). The experiment in a line: qHTS assay to identify small molecule agonists of the RXR signaling pathway (AID 1159527; calls by dose curve; also: nearly all actives have a fitted effect of over 35% in size; also: potency is read from the fitted curve at half-maximal effect). In a few lines:
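Reporter activation is measured as beta-lactamase activity via FRET substrate cleavage (emission 460/530 nm) in HEK 293T cells expressing an RXR-alpha-driven bla construct, following 16 hr compound exposure at 37 C.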

Test [9] in a line: qHTS assay to identify small molecule agonists of the RXR signaling pathway - cell viability counter screen (AID 1159529). Also: nearly all actives have a fitted effect of over 50% in size. Also: potency is read from the fitted curve at half-maximal effect. In short, it runs like this: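 Tox21 10K compounds were tested for cytotoxicity against GeneBLAzer RXR-alpha HEK 293T cells grown in 2% charcoal-stripped FBS. Exposure lasted 16 hr at 37 C, 5% CO2; viability read by CellTiter-Glo luminescence.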
A short description of test [10]: qHTS assay to identify small molecule antagonists of the retinoid acid receptor (RAR) signaling pathway - cell viability counter screen (AID 1159551). Also: nearly all actives have a fitted effect of over 35% in size. Also: potency is read from the fitted curve at half-maximal effect. In short, it runs like this:
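Measured by luminescent ATP detection, viability reflects C3RL4 cells treated 6 h at 37 C with test chemicals in the presence of 1 uM (final) retinol.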

Test [11] is described as follows: qHTS assay to identify small molecule antagonists of the retinoic acid receptor (RAR) signaling pathway (AID 1159552; also: nearly all actives have a fitted effect of over 50% in size; also: potency is read from the fitted curve at half-maximal effect). In short, it runs like this:
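Overnight-plated C3RL4 reporter cells get compound, then retinol to 1 uM final; plates sit 6 hr at 37 C, 5% CO2. A luciferase reagent is added and light output recorded after 30 min at room temperature.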

The nature of test [12]: qHTS assay to identify small molecule agonists of the retinoic acid receptor (RAR) signaling pathway (AID 1159553). Also: potency is read from the fitted curve at half-maximal effect. In a few lines: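 6 hr compound exposure (DMSO vehicle) of overnight-plated C3RL4 RARE-luc cells at 37 C; luminescence quantified after 30 min RT with luciferase reagent.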
Test [13] is described as follows: qHTS assay to identify small molecule agonists of the estrogen related receptor (ERR) signaling pathway (AID 1224820). In a few lines: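 After 6 h plating (2,000 cells/well) and 18 h compound treatment at 37 C, ERR cells were lysed with One-Glo and luminescence read after 30 min at room temperature.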
Test [14] deals with estrogen-related receptor alpha (ERRalpha) with PGC-1alpha coactivator, human. The experiment in a line: qHTS assay to identify small molecule antagonists of the estrogen related receptor signaling pathway with the pleiotropic PPARgamma coactivator (PGC) (AID 1224821; calls by dose curve). In a few lines: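 Luminescence from One-Glo luciferase reagent (30 min, room temperature) measured after 18 h compound treatment at 37 °C. Cells carry the PGC/ERR reporter and were seeded 6 h prior to dosing.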

A short description of test [15]: qHTS assay to identify small molecule antagonists of the estrogen related receptor signaling pathway with the pleiotropic PPARgamma coactivator (PGC) cell viability counter screen (AID 1224822; also: series mostly up to about 46 µM). In short, it runs like this:
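Counter screen for cell viability: PGC/ERR cells, 6 h pre-incubation after plating, 17.5 h compound exposure at 37 C, fluorescence from CellTiter-Fluor after 30 min.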

The nature of test [16]: qHTS assay to identify small molecule agonists of the estrogen related receptor signaling pathway with the pleiotropic PPARgamma coactivator (PGC) (AID 1224823). In short, it runs like this:
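Luminescence from One-Glo reagent (30 min, room temperature) was read after 18 h compound treatment at 37 C of PGC/ERR cells plated 6 h beforehand; compounds delivered in DMSO by pin tool.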

Test [17] is described as follows: qHTS assay to identify small molecule agonists of the AP-1 signaling pathway (AID 1159526; calls by dose curve).

Sequence of Retinoic acid receptor RXR-alpha (Homo sapiens) (P19793 whole entry, looked up): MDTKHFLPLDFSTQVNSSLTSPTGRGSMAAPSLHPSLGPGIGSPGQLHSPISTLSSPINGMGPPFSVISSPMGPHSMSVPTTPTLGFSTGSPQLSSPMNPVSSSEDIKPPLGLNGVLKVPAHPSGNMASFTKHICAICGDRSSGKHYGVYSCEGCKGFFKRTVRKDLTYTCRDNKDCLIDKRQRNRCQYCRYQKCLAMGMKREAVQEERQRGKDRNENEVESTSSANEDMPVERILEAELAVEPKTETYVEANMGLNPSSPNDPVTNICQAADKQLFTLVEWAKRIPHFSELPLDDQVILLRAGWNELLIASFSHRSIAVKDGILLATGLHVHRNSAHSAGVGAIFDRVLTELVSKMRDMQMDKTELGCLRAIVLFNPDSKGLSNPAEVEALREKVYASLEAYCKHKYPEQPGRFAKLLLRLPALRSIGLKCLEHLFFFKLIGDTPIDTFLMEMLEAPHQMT

For `Cc1ccc2oc(CN(Cc3ccccc3)C(=O)Nc3c(F)cc(F)cc3F)c(-c3ccc(Cl)cc3)c2c1`, the Potency entry in [1], in [2], in test [3], in test [4], in test [5] and in [7] was “inactive” in each case. Further, the Potency entry in test [8], in test [9], in test [10], in test [11] and in test [12] was “inactive” throughout. The Potency in [6] was 14.9 µM (active).

As for `CCCCCCCCNC(C)C(O)c1ccc(SC(C)C)cc1` (configuration not stated), the Potency in [1] was 13.3 µM (active); in test [2] it was 9.52 µM (active); in [3], 13.4 µM (active); in test [4], 19 µM (active); in [5] it was 18.8 µM (active); in test [6] it was 23.7 µM (active). For the same molecule, the Potency is 16.9 µM (active) in test [7], 9.52 µM (active) in [9], 26.6 µM (active) in test [10] and 13.3 µM (active) in test [11].

Turning to `CCCCCCCCCCCCCCCS(=O)(=O)Oc1ccccc1`, the Potency result in test [1], in test [2], in test [3], in [4], in [5] and in test [6] was “inactive” each time. In addition, the Potency entry in [7], in test [8], in [10], in [11] and in [12] was “inactive” in each case.

On to `CC(C)CCCCCCCCCCCCCCC(=O)O`, for which the Potency entry in test [1], in test [2], in test [3], in test [4], in test [9] and in test [10] was “inactive” each time. Moreover, the Potency result in test [12] was “inactive”. Moreover, the Potency in test [5] is 68.6 µM (active); in [6] it was 54.5 µM (active); in [7], 24.5 µM (active); in test [8] it was 11 µM (active).

As for `CC1=C(/C=C/C(C)=C/C=C/C(C)=C/C=O)C(C)(C)CCC1`, the Potency in test [1] was 15.4 µM (active); in test [2], 13.7 µM (active); in [3] it was 38.7 µM (active); in test [4], 38.7 µM (active); in test [5], 24.2 µM (active); in test [6], 30.5 µM (active). The Potency in test [7] is 34.5 µM (active); in test [8], 0.345 µM (active); in [9], 19.4 µM (active); in test [12] it was 0.542 µM (active).

Turning to `CCCCCCCC[P+](CCCCCCCC)(CCCCCCCC)CCCCCCCC`, the Potency in test [1] is 3.45 µM (active); in [2] it was 13.7 µM (active); in [3], 5.46 µM (active); in test [4] it was 13.7 µM (active); in [5], 6.82 µM (active); in [6], 1.71 µM (active). In addition, the Potency was 12.2 µM (active) in [7], 3.87 µM (active) in test [9] and 54.2 µM (active) in test [10].

Consider `Cc1cc(O)c(C(C)(C)C)cc1C(C)(C)C`, for which the Potency in [1] is 19.5 µM (active); in test [2], 21.9 µM (active); in test [3], 49 µM (active); in test [4] it was 24.5 µM (active); in [5], 54.5 µM (active); in test [6] it was 54.5 µM (active). Moreover, the Potency was 21.9 µM (active) in test [7], 21.9 µM (active) in test [9], 43.3 µM (active) in test [10] and 54.5 µM (active) in test [11].

Turning to `Cc1cc(O)c(C(C)(C)C)cc1Sc1cc(C(C)(C)C)c(O)cc1C`, the Potency in test [1] is 4.36 µM (active); in test [2] it was 7.75 µM (active); in test [3] it was 17.3 µM (active); in test [4], 21.8 µM (active); in test [5] it was 8.62 µM (active); in test [6], 2.73 µM (active). The Potency is 12.3 µM (active) in test [7], 12.3 µM (active) in [9] and 61 µM (active) in test [10]. Also, in test [11], the Potency entry was “inactive”.

In the case of `OCCN1CCN(CC/C=C2/c3ccccc3Sc3ccc(C(F)(F)F)cc32)CC1`, the Potency in [2] was 23.9 µM (active); in [3], 26.8 µM (active); in [4], 23.9 µM (active); in test [5] it was 29.8 µM (active); in test [6], 26.6 µM (active); in test [7] it was 23.9 µM (active). The Potency in [9] is 19 µM (active); in test [11], 26.6 µM (active). Besides, the result in test [13] and in test [16] was inactive. Moreover, the Potency entry in test [14] and in test [15] was “inactive” each time.

With `Cc1cccc(CN2CCN(C(c3ccccc3)c3ccc(Cl)cc3)CC2)c1` (configuration not stated), the Potency entry in test [3], in [4], in test [5], in [6], in [7] and in test [17] was “inactive” throughout. For the same molecule, in [10], the Potency result is “inactive”.

Take `CNCc1cc(F)ccc1Oc1ccc(Cl)c(Cl)c1`: the Potency result in [3], in test [4], in test [5], in test [7] and in test [10] was “inactive” throughout. For the same molecule, the Potency in test [6] is 34.4 µM (active).

As to `O=C(N/N=C/c1ccccc1O)c1ccncc1`, the Potency result in test [3], in [4], in test [5], in [7], in [9] and in test [10] was “inactive” throughout. In addition, in test [11], the Potency entry was “inactive”. For the same molecule, the Potency in test [6] was 23.7 µM (active); in test [12] it was 29.8 µM (active).

As for `CCCCCCCCCCCC[N+](C)(C)CCCCCCCCCCCC`, the Potency in test [1] was 19.5 µM (active); in test [2], 24.5 µM (active); in test [3] it was 21.9 µM (active); in test [4] it was 43.6 µM (active); in test [5], 27.3 µM (active); in test [6], 19.3 µM (active). Besides, the Potency in test [7] was 30.9 µM (active); in [9], 15.5 µM (active); in test [10], 43.3 µM (active).

As to `CN(C)c1ccc(C2(c3ccc(N(C)C)cc3)OC(=O)c3cc(N(C)C)ccc32)cc1`, the Potency entry in test [1], in [2], in test [3], in test [4], in test [5] and in test [6] was “inactive” each time. Moreover, the Potency entry in [7], in [9], in test [10], in test [11] and in test [12] was “inactive” in each case.

Consider `COC(=O)C1=C(C)NC(C)=C(C(=O)OCCc2ccc(N3CCN(C(c4ccccc4)c4ccccc4)CC3)cc2)C1c1cccc([N+](=O)[O-])c1` (configuration not stated), for which the Potency entry in test [1], in [2], in [3], in [4], in test [5] and in test [6] was “inactive” each time. The Potency result in test [7], in test [9] and in test [10] was “inactive” in each case.

With `O=C(NO)C1(NS(=O)(=O)c2ccc(Oc3ccc(F)cc3)cc2)CCOCC1`, the Potency result in test [1], in test [2], in test [3], in test [4], in test [5] and in test [6] was “inactive” throughout. Further, the Potency entry in test [7], in test [9], in [10], in [11] and in test [12] was “inactive” in each case.
